Results taken from paper PMC8384837, “Expanding the binding specificity for RNA recognition by a PUF domain”.
Changes are numbered by the printed parent chain.

Legend:
Experiment in all cases: yeast three-hybrid, YBZ-1, SC-Leu-His + 0.5 mM 3-AT, 4 days
Details in all cases: tags: N-Gal4 AD-HA kept; label: inside an RPR1-promoter hybrid RNA with tandem MS2 sites; ssRNA
PUM1 PUF domain R4-SRA = PUM1 PUF domain R4-SRA (Homo sapiens, UniProt Q14671 828-1176, N971S;H972R;Q975A)
In short: (§1)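 A centromeric plasmid in strain YBZ-1 co-expressed Pumilio-1 PUF domain libraries, randomized at the three base-contacting residues of each repeat, with matching RNA elements; the strain carries a LexA–MS2 coat fusion and a HIS3 reporter. After four days on SC-Leu (input) or SC-Leu-His + 0.5 mM 3-AT (selection), the repeat regions were PCR-amplified and Illumina-sequenced. The interaction score is the log change in variant frequency from input to selection, using log2 and a pseudocount of 1 where absent.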

PUM1 PUF domain R6-RFG = target: T1, PUM1 PUF domain R6-RFG (Homo sapiens, UniProt Q14671 828-1176, N1043R;Y1044F;Q1047G)
T1 sequence: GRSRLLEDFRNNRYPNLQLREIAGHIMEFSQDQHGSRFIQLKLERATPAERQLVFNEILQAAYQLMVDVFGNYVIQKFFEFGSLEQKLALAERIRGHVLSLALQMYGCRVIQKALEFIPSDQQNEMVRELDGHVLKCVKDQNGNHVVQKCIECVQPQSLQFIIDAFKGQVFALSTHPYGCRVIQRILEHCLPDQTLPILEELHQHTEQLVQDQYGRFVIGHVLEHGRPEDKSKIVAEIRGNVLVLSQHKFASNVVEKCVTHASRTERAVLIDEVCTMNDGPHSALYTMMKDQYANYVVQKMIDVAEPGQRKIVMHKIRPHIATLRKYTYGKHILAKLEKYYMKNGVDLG
In short: as §1

PUM1 PUF domain R6-YHR = target: T2, PUM1 PUF domain R6-YHR (Homo sapiens, UniProt Q14671 828-1176, N1043Y;Y1044H;Q1047R)
T2 sequence: T1 sequence with R216Y, F217H, G220R
In short: as §1

PUM1 PUF domain R6-KWA = target: T3, PUM1 PUF domain R6-KWA (Homo sapiens, UniProt Q14671 828-1176, N1043K;Y1044W;Q1047A)
T3 sequence: T1 sequence with R216K, F217W, G220A
In short: as §1

PUM1 PUF domain R6-SHK = target: T4, PUM1 PUF domain R6-SHK (Homo sapiens, UniProt Q14671 828-1176, N1043S;Y1044H;Q1047K)
T4 sequence: T1 sequence with R216S, F217H, G220K
In short: as §1

PUM1 PUF domain R6-LHS = target: T5, PUM1 PUF domain R6-LHS (Homo sapiens, UniProt Q14671 828-1176, N1043L;Y1044H;Q1047S)
T5 sequence: T1 sequence with R216L, F217H, G220S
In short: as §1

PUM1 PUF domain R8-RHC = PUM1 PUF domain R8-RHC (Homo sapiens, UniProt Q14671 828-1176, N1122R;Y1123H;Q1126C)
In short: as §1

PUM1 PUF domain R5-LSR = PUM1 PUF domain R5-LSR (Homo sapiens, UniProt Q14671 828-1176, C1007L;R1008S;Q1011R)
In short: as §1

PUM1 PUF domain R2-DWI = PUM1 PUF domain R2-DWI (Homo sapiens, UniProt Q14671 828-1176, N899D;Y900W;Q903I)
In short: as §1

PUM1 PUF domain R8-KRI = PUM1 PUF domain R8-KRI (Homo sapiens, UniProt Q14671 828-1176, N1122K;Y1123R;Q1126I)
In short: as §1

Sequence: GGCUAGAACUAGUGGAUCCCCCGGCGCCCGGCGGCUCGAGCCCGGGUAAGUGUAUAUAGUCUGCAUGCCGCCGGGCGCCAUGCCUGCAGGUCGACUCUAGAAAACAUG
- binding signal (PUM1 PUF domain R4-SRA): 1.92 log2 enrichment (interaction score)

Sequence: GGCUAGAACUAGUGGAUCCCCCGGCGCCCGGCGGCUCGAGCCCGGGUAAGUGUAAAUAGUCUGCAUGCCGCCGGGCGCCAUGCCUGCAGGUCGACUCUAGAAAACAUG
- binding signal (PUM1 PUF domain R6-RFG): 3.56 log2 enrichment (interaction score)
- binding signal (PUM1 PUF domain R6-YHR): 4.05 log2 enrichment (interaction score)
- binding signal (PUM1 PUF domain R4-SRA): 4.71 log2 enrichment (interaction score)
- binding signal (PUM1 PUF domain R6-KWA): 2 log2 enrichment (interaction score)
- binding signal (PUM1 PUF domain R6-SHK): 3.34 log2 enrichment (interaction score)
- binding signal (PUM1 PUF domain R6-LHS): 2.24 log2 enrichment (interaction score)
- binding signal (PUM1 PUF domain R8-RHC): 3.41 log2 enrichment (interaction score)
- binding signal (PUM1 PUF domain R5-LSR): 0.51 log2 enrichment (interaction score)

Sequence: GGCUAGAACUAGUGGAUCCCCCGGCGCCCGGCGGCUCGAGCCCGGGUAAGUGCAAAUAGUCUGCAUGCCGCCGGGCGCCAUGCCUGCAGGUCGACUCUAGAAAACAUG
- binding signal (PUM1 PUF domain R6-KWA): 4.16 log2 enrichment (interaction score)

Sequence: GGCUAGAACUAGUGGAUCCCCCGGCGCCCGGCGGCUCGAGCCCGGGUAAGUGUAAAAAGUCUGCAUGCCGCCGGGCGCCAUGCCUGCAGGUCGACUCUAGAAAACAUG
- binding signal (PUM1 PUF domain R2-DWI): 6.3 log2 enrichment (interaction score)

Sequence: GGCUAGAACUAGUGGAUCCCCCGGCGCCCGGCGGCUCGAGCCCGGGUAAGCGUAAAUAGUCUGCAUGCCGCCGGGCGCCAUGCCUGCAGGUCGACUCUAGAAAACAUG
- binding signal (PUM1 PUF domain R8-KRI): 2.91 log2 enrichment (interaction score)
- binding signal (PUM1 PUF domain R8-RHC): 4.55 log2 enrichment (interaction score)

Sequence: GGCUAGAACUAGUGGAUCCCCCGGCGCCCGGCGGCUCGAGCCCGGGUAAGUGAAAAUAGUCUGCAUGCCGCCGGGCGCCAUGCCUGCAGGUCGACUCUAGAAAACAUG
- binding signal (PUM1 PUF domain R6-KWA): 2.73 log2 enrichment (interaction score)

Sequence: GGCUAGAACUAGUGGAUCCCCCGGCGCCCGGCGGCUCGAGCCCGGGUAAGUGUACAUAGUCUGCAUGCCGCCGGGCGCCAUGCCUGCAGGUCGACUCUAGAAAACAUG
- binding signal (PUM1 PUF domain R4-SRA): 1.76 log2 enrichment (interaction score)

Sequence: GGCUAGAACUAGUGGAUCCCCCGGCGCCCGGCGGCUCGAGCCCGGGUAAGUGUCAAUAGUCUGCAUGCCGCCGGGCGCCAUGCCUGCAGGUCGACUCUAGAAAACAUG
- binding signal (PUM1 PUF domain R5-LSR): 2.6 log2 enrichment (interaction score)
